PubChem BioAssay

assay: inhibitors of PAF-induced NFkB signaling in CF airway cells, dose response, cell-based, uHTS hits, panel, cytotoxicity readout (AID 624344); details: CF bronchial epithelial cells, PAF-induced NFkB reporter inhibition, with PAF, run 1; at 79 µM (top of the series) unless noted

Row | SMILES | inhibition
1 | Cc1cccc(CS(=O)(=O)c2ncc(Cl)c(C(=O)NCc3ccccc3)n2)c1 | 92.1%
2 | COc1ccc(NC(=O)Nc2nnc(-c3ccncc3)s2)cc1 | 67.9%
3 | CCOC(=O)C1=C(CC)Nc2ccccc2N=C1NC(=O)c1oc2ccccc2c1C | 111%
4 | Cc1nnc(SCC(=O)N2CCC(c3noc4ccc(F)cc34)CC2)s1 | 101%
5 | O=c1cc(-c2ccccc2Cl)oc2c([N+](=O)[O-])c(O)cc(O)c12 | 101%
6 | NC(=S)N1OC[C@@H]2COc3ccc4ccccc4c3[C@@H]21 | 114%
7 | COc1ccc(N(CCCN2C(=O)c3cccc4cccc(c34)C2=O)C(=O)c2ccncc2)cc1 | 5.78%
8 | Cc1ccc(-c2n[nH]c(=S)n2/N=C/c2ccncc2)cc1 | 111%
9 | COc1ccc(-c2nc(N3CCOCC3)nc3n[nH]c(N)c23)cc1 | 117%
10 | CN1CCC(OC(=O)c2cc3cc(Cl)cc(Cl)c3oc2=O)CC1 | 108%
11 | Cc1ccnc(NC(=O)CSc2cc(=O)n(C)c3ccccc23)c1 | 103%
12 | FC(F)Sc1ccc(NC(=S)NCC2CCCCC2)cc1 | 106%
13 | Oc1ccc(Br)cc1-c1nc2cnccn2c1NC1CCCC1 | 101%
14 | CCCNC(=O)COC(=O)c1ccccc1C(=O)c1ccc(Cl)c([N+](=O)[O-])c1 | 96.2%
15 | Cc1ccc(CSc2nccc(-c3c(C)nc4ccccn34)n2)cc1 | 101%
16 | COc1ccc2cc3c(N)nn(C(=O)c4ccccc4[N+](=O)[O-])c3nc2c1 | 101%
17 | Cc1ccc(S(=O)(=O)Nc2cccc3ncccc23)s1 | 107%
18 | O=C(Nc1ccc(Br)c2ccccc12)c1ccc2ccccc2c1O | 112%
19 | COc1ccc(NC(=O)c2cc3c(-c4ccc(OC)c(OC)c4)nn(C)c3s2)cc1OC | 107%
20 | CC(C)C[C@@H]1NC(=O)[C@H](Cc2ccccc2)N(C)C(=O)[C@H](C)NC(=O)c2ccccc2NC(=O)[C@H](Cc2ccc(O)cc2)N(C)C1=O | 102%
21 | COc1ccc(-n2ncc3c(N4CCN(Cc5ccccc5)CC4)ncnc32)cc1 | 113%

assay: as above; details: CF bronchial epithelial cells, PAF-induced NFkB reporter inhibition, with PAF, run 2; at 79 µM (top of the series) unless noted

Row | SMILES | inhibition
22 | C=CCN1c2ccccc2Sc2cnccc21 | 116%
23 | COc1ccc(CN2C[C@H]3CCCN3c3cc(Br)ccc3S2(=O)=O)cc1 | 92.2%
24 | O=C(N/N=C/c1ccccc1Cl)c1[nH]c2ccc(Br)cc2c1-c1ccccc1 | 109%
25 | CCn1c(=O)c2c(cnn2C)c2ccccc21 | 103%
26 | N#CC(C#N)c1ccnc2ccccc12 | 102%
27 | COc1ccc(C2=Nn3c(nnc3-c3ccccc3OC)SC2)cc1OC1CCOC1 (stereo not given) | 92.2%
28 | CCOc1cccc(-c2nnc3sc(C4CCCCC4)nn23)c1 | 116%
29 | Nc1ncnc2c1c(-c1ccc(Oc3ccccc3)cc1)cn2C1CCCC1 | 94.1%
30 | O=C(CCS(=O)(=O)c1ccccc1)N(CCCN1CCOCC1)c1nc2c(F)cccc2s1 | 95.9%
31 | CC(=O)c1c(C)n(-c2ccccc2)c2ccc(O)cc12 | 91.5%
32 | c1csc(CNc2ncnc3ccc(-c4ccoc4)cc23)c1 | 116%
33 | Cc1ccc(S(=O)(=O)N2[C@@H](c3ccc(C(C)(C)C)cc3)C(C(=O)O)=CC[C@H]2c2ccc(C(C)C)cc2)cc1 | 115%
34 | COc1cc(CN(C)c2ccc(S(=O)(=O)N3CCCC3)cn2)ccc1OC(F)F | 98.6%
35 | Cc1ccccc1C(=O)N1CCN(c2ccc(NC(=O)CSc3ccc(Cl)cc3)cc2)CC1 | 71.9%
36 | Cc1c(C(=O)OCC(C)C)[nH]c2c1C(=O)CC(c1ccco1)C2 (stereo not given) | 61.5%
37 | O=C(c1ccc(O)c(Br)c1)c1cc(Br)ccc1O | 109%
38 | O=c1c(O)c(-c2ccccc2)oc2cc(O)cc(O)c12 | 106%
39 | CC1(Cc2ccc(F)cc2)C(=O)Nc2ccc(-c3cccnc3)cc21 (stereo not given) | 108%
40 | Cc1cccc(CS(=O)(=O)c2ncc(Cl)c(C(=O)NCc3ccccc3)n2)c1 | 88.2%
41 | COc1ccc(NC(=O)Nc2nnc(-c3ccncc3)s2)cc1 | 68.6%

Row | SMILES | inhibition
42 | CCOC(=O)C1=C(CC)Nc2ccccc2N=C1NC(=O)c1oc2ccccc2c1C | 91.5%
43 | Cc1nnc(SCC(=O)N2CCC(c3noc4ccc(F)cc34)CC2)s1 | 112%
44 | O=c1cc(-c2ccccc2Cl)oc2c([N+](=O)[O-])c(O)cc(O)c12 | 109%
45 | NC(=S)N1OC[C@@H]2COc3ccc4ccccc4c3[C@@H]21 | 105%
46 | COc1ccc(N(CCCN2C(=O)c3cccc4cccc(c34)C2=O)C(=O)c2ccncc2)cc1 | 45.8%
47 | Cc1ccc(-c2n[nH]c(=S)n2/N=C/c2ccncc2)cc1 | 96%
48 | COc1ccc(-c2nc(N3CCOCC3)nc3n[nH]c(N)c23)cc1 | 104%
49 | CN1CCC(OC(=O)c2cc3cc(Cl)cc(Cl)c3oc2=O)CC1 | 97.8%
50 | Cc1ccnc(NC(=O)CSc2cc(=O)n(C)c3ccccc23)c1 | 110%
51 | FC(F)Sc1ccc(NC(=S)NCC2CCCCC2)cc1 | 112%
52 | Oc1ccc(Br)cc1-c1nc2cnccn2c1NC1CCCC1 | 97.8%
53 | CCCNC(=O)COC(=O)c1ccccc1C(=O)c1ccc(Cl)c([N+](=O)[O-])c1 | 99.9%
54 | Cc1ccc(CSc2nccc(-c3c(C)nc4ccccn34)n2)cc1 | 102%
55 | COc1ccc2cc3c(N)nn(C(=O)c4ccccc4[N+](=O)[O-])c3nc2c1 | 111%
56 | Cc1ccc(S(=O)(=O)Nc2cccc3ncccc23)s1 | 97%
57 | O=C(Nc1ccc(Br)c2ccccc12)c1ccc2ccccc2c1O | 104%
58 | COc1ccc(NC(=O)c2cc3c(-c4ccc(OC)c(OC)c4)nn(C)c3s2)cc1OC | 101%
59 | CC(C)C[C@@H]1NC(=O)[C@H](Cc2ccccc2)N(C)C(=O)[C@H](C)NC(=O)c2ccccc2NC(=O)[C@H](Cc2ccc(O)cc2)N(C)C1=O | 103%
60 | COc1ccc(-n2ncc3c(N4CCN(Cc5ccccc5)CC4)ncnc32)cc1 | 102%
